PubChem BioAssay (NCI)
Compounds without any hit were thinned out: in the full panel of roughly 83,000, 20% have a hit.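 Interpretation: 100, growth as untreated; towards 0, rising growth inhibition; 0, no net growth; 0 to -100, cell death. Compounds scoring below 10 were considered active.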 Values without a mark were called inactive. Active and inactive are the calls of the source.

The molecules below were run on MDA-MB-468 breast (assay: NCI-60 one-dose screen, 48 h (100 = growth as untreated, 0 = no growth, -100 = all killed)). Settings: 10 µM unless noted.
With `C=CCn1c(=O)c2cnc(Nc3ccc(N4CCN(C)CC4)cc3)nc2n1-c1cccc(C(C)(C)O)n1` the growth was -0.604% (active).
Molecule `CCc1ccccc1NC(=O)c1sc2nc3c(cc2c1N)C(=O)CCC3` has a growth of 43.3%.
For `CCOC(=O)c1ccc2c(c1)[n+](=O)c(C(=O)c1ccc3ccccc3c1)c(C(F)(F)F)n2[O-]`, the growth was -92.6% (active).
